This is one part of a sample in which hits are shown more often than they occur.
ALOX12 inh: ALOX12 (human) lipoxygenase inhibition. P18054. purified 12hLO, xylenol orange hydroperoxide absorbance. Potency, µM (highest dose often 108 µM), without a hit: at the top dose activity change, negative = inhibition, most hits filed as inhibitors. hit rate 1.1% among 580,000. AID 1671190; further: on the % scale 0 is the no-effect control and ±100 the full control effect
Target sequence (P18054 whole entry, looked up): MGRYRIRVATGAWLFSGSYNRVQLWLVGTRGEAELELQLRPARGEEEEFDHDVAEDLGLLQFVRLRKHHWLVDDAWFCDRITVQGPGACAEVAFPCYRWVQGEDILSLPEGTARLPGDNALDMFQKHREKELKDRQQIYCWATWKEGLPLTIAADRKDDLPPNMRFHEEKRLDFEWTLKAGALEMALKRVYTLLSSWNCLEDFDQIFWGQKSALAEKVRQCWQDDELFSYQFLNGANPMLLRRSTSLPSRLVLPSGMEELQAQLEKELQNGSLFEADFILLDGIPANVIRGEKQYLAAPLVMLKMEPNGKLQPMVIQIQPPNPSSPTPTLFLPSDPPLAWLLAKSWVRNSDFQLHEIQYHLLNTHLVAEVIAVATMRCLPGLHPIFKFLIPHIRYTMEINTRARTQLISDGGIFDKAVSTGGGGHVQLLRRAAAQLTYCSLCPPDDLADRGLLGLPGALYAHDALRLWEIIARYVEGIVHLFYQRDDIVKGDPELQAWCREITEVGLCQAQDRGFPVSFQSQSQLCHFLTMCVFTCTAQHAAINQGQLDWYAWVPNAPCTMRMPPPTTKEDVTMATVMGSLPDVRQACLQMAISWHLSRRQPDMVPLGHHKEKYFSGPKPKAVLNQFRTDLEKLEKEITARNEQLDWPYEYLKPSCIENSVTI
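Purified human 12hLO at 150 nM in 25 mM Hepes, 0.01% Triton X-100, pH 7.0, preincubated 15 min at room temperature with compound. Reaction started with 40 uM arachidonic acid, 30 min at room temperature. Hydroperoxide measured by Fe-xylenol orange, 573/405 nm absorbance ratio.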
Glioma ERSR ind: ER stress response induction in glioma; hit rate 0.02% among 420,000; Potency, µM, without a hit: at the highest dose activation, usual class: activators; U87-MG GRP78 promoter luciferase reporter, 16 h; further: series mostly up to about 76 µM; % of control where 0% means no effect; nearly all actives have a fitted effect of over 35% in size
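ERSR induction read as luciferase luminescence (Bright-Glo, 10 min at room temperature) in stably transfected human U87-MG glioma cells exposed to compounds for 16 h, using GRP78 as sensor.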
VDR inh: blocks the human vitamin D receptor. VDR-SRC2-3 peptide fluorescence polarization, 2 h. hit rate 0.93% among 400,000. Potency, µM, for the others: max response, negative = inhibition, hits mostly inhibitors. P11473; further: on the % scale 0 is the no-effect control and ±100 the full control effect
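Two reagent solutions held at 4 deg C in the dark were dispensed, compounds pinned at 23 nl, and the mixture incubated 2 h at room temperature. Read-out: fluorescence polarization of VDR–SRC2-3 peptide binding.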
Sfp PPTase inh: inhibitors of Bacillus subtilis Sfp phosphopantetheinyl transferase; Q9F4F7; Biochemical Sfp PPTase activity, qHTS; Potency, µM, inactives show largest response in the series, negative = inhibition, actives largely listed as inhibitors; hit rate 3.5% among 310,000; AID 1490;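 further: the enzyme is Sfp with the accession as filed and its product quenches rhodamine fluorescence; 0% = enzyme reaction without inhibitor and -100% = no enzyme wells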
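Compounds were incubated with enzyme (final 15 nM) for 15 min at room temperature before substrate addition started the reaction. Fluorescence at 525 nm excitation, 598 nm emission was recorded immediately and after 30 minutes.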
G9a inh: blocks human histone lysine methyltransferase G9a; Potency, µM (titrated, usually from 102 µM), inactives show at the highest dose activity, negative = inhibition, usual class: inhibitors; AID 504332; G9a H3K9 monomethylation, AlphaScreen, 2 h; Q96KQ7; hit rate 8.8% among 350,000; further: on the % scale 0 is the no-effect control and ±100 the full control effect; nearly all actives have a fitted effect of over 75% in size
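Chemiluminescent proximity detection of H3K9 monomethylation, read after 10 min bead incubation in the dark. Reaction: 20 nM G9a, 500 nM biotin-H3K9 peptide, 20 uM SAM cofactor, 2 h, room temperature, following 15 min enzyme-compound preincubation.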
* marks the source's active call; other numbers are inactive results; ? = inconclusive; / = no result given; ! = not active in a repeat; [ ] = dose if it differs, or a comment. The call rests on the fitted dose curve; in most records, active means well fitted curve in the direction sought with a large enough effect; inconclusive means small, poorly fitted or top-dose-only effect, or another doubt; inactive means no such curve, though single readings can be large; an effect the other way counts as inactive or inconclusive. Potency means the concentration at half of the fitted maximal effect.

SMILES | ALOX12 inh | Glioma ERSR ind | VDR inh | Sfp PPTase inh | G9a inh
CCCNC(=O)c1ccc(N2CCC3(CC2)CC(c2ccccc2)=NO3)c(NC(=O)c2cccc(OC)c2)c1 | -15% | -6% | -25% | 13% | 45µM*
COc1cc2c(cc1OC)C(C)N(CC(=O)Nc1ccc(C)c(C)c1)CC2 (configuration not stated) | 46% | / | / | / | /
CC1=CC(=Nc2c(C)n(C)n(-c3ccccc3)c2=O)C=C(C)C1=O | ? | -6% | -3% | 79µM* | 40µM*
Cc1ccc(S(=O)(=O)N2CCCC2c2nc3ccccc3[nH]2)cc1C (configuration not stated) | 22% | / | / | / | /
O=C(CCc1ccsc1)N1CCCC(C(F)(F)F)C1 (configuration not stated) | 18% | / | / | / | /
CC(C)Oc1ccc(/C(O)=C2/C(=O)C(=O)N(CCCn3ccnc3)C2c2cccnc2)cc1 (configuration not stated) | 0% | -4% | -6% | 7% | 40µM*
O=C1NC(=Nc2ccc3ccccc3c2)S/C1=C/c1ccco1 | 32µM* | -1% | 1% | 71µM* | 50µM*
CCOC(=O)c1c(NC(=O)c2cccs2)sc(C(=O)N(C)C)c1C | ? | -5% | ? | ? | ?
O=S(=O)(Nc1nc2ccccc2nc1Cl)c1ccc(Br)cc1 | 10% | -5% | -7% | 71µM* | ?
COc1cccc(/C=C/C(=C2/C(=O)N(c3ccccc3)N=C2C)c2ccccc2)c1OC | 7% | -6% | 2% | 3% | 1.4µM*
O=C(NC(=S)Nc1ccc(CN2CCOCC2)cc1)c1cccc([N+](=O)[O-])c1 | -22% | -6% | -18% | 45µM* | ?
COc1cccc(CNC(=O)c2c(C)oc3ccn(Cc4ccc(F)cc4)c(=O)c23)c1 | 22% | / | / | / | /
O=C(N/N=C/c1cc([N+](=O)[O-])ccc1Cl)c1ccc2nc[nH]c2c1 | -6% | -7% | 5% | 0% | -8%[59 µM]
CCCC[C@@]1(C2CCCC2)Cc2cc(OCC(=O)O)c(Cl)c(Cl)c2C1=O | -28% | 5% | 50µM*! | / | 47%[59 µM]
N#C/C(=C\c1c(Oc2ccc(F)cc2)nc2ccccn2c1=O)c1nc2ccccc2s1 | ? | 0% | ? | / | 2.2µM*
COc1cc(CNCc2cccc3ccccc23)cc(OC)c1 | 0.71µM* | -4% | -14% | -10% | 50µM*
CCOC(=O)C1=C(O)/C(=C/c2ccc(OCC(=O)O)c(OC)c2)SC1=Nc1ccc(OCC)cc1 | ? | -4% | -2% | -22% | ?
CCCCCCCCCCCCCCCCCC(=O)OC[C@@H](O)[C@H]1OC[C@H](O)[C@H]1O | / | -2% | -1% | 13% | 43%[59 µM]
O=C(OCc1cccc(COC(=O)c2ccc(CO)cc2)c1)c1ccc(CO)cc1 | 2% | / | / | / | /
O=C(c1cccc(Br)c1)N1CCCc2ccccc21 | 0% | -3% | 13% | -1% | /
N#Cc1cc2c(cc1C(=O)c1ccccc1)OCCO2 | 0% | / | / | / | /
COc1ccc(C23CC4CC(C2)CC(c2ccc(OC)c(C(=O)NC(c5ccccc5)c5ccccc5)c2)(C4)C3)cc1C(=O)NC(c1ccccc1)c1ccccc1 | 4% | / | / | / | /
Cc1cc(C)cc(OCCCCn2cncn2)c1 | ? | -2% | 2% | -21% | 10µM*
CCN1C(=O)/C(=C2\C=Cc3ccccc3N2CC)SC1=S | -6% | 3% | -10% | -29% | ?
CC1CCN(C(=O)C(C)NCc2ccc(F)cc2)CC1 (configuration not stated) | ? | 1% | ? | -14% | 7.1µM*
SMILES | ALOX12 inh | Glioma ERSR ind | VDR inh | Sfp PPTase inh | G9a inh
COc1ccc(NCc2nnc(SCC(=O)c3ccc(C)cc3)o2)cc1 | -1% | 1% | ? | -8% | 14µM*
O=C(NC1CCCCCCC1)c1ccc2c(c1)OCO2 | -14% | -9% | 1% | 16% | -5%
Cc1cc(NC(=O)C(C)OC(=O)c2cc3c(s2)CCCC3)no1 (configuration not stated) | -12% | / | / | / | /
CCC(C)Sc1cc(-c2nc3ccc(Cl)cn3c2NC2CCCCC2)ccc1OC (configuration not stated) | 40µM*! | 1% | ? | / | /
O=C(CN1CCN(CCN2C(=O)c3cccc4cccc(c34)C2=O)CC1)c1ccc(Cl)cc1 | / | / | / | -11% | 7.9µM*
Cc1cnc2c(S(=O)(=O)NCCCN3CCCC3)cccc2c1 | -17% | / | / | / | /
CCOC(=O)C1=NOC2(C1)C(=O)Nc1ccc(OC(F)(F)F)cc12 (configuration not stated) | 0% | / | / | / | /
Fc1cc2[nH]c(=S)[nH]c2cc1Cl | 4% | -7% | -8% | 8% | 6.3µM*
CC(CN1CC(=O)NC(=O)C1)N1CC(=O)NC(=O)C1 (configuration not stated) | -4% | -1% | ? | -13% | 2.8µM*
CCc1c(C)sc(NC(=O)CSc2nc3c(c(C(F)(F)F)n2)CCc2ccccc2-3)c1C#N | ? | -3% | -14% | 45µM* | ?
CCOC(=O)c1c(NC(=O)CSc2ncn[nH]2)sc(C)c1C | 0% | 3% | 6% | -25% | 45µM*
CN(CC(=O)Nc1ccc(F)cc1)C(=O)COC(=O)Cc1n[nH]c(=O)c2ccccc12 | 29% | / | / | / | /
CCCC(c1nnnn1C(C)(C)C)N1CCN(c2ccccc2)CC1 (configuration not stated) | -5% | -5% | 4% | 7% | 0%
CCc1cccc2c(C=O)c[nH]c12 | -19% | / | / | / | /
CCN(CC)CCOC(=O)C(c1ccccc1)c1ccccc1 | ? | -2% | -15% | 11% | 9%[59 µM]
CCc1ccc(-c2cc(C(=O)O)c3ccccc3n2)cc1 | -7% | / | / | / | /
Cc1ccc(C(=O)CC2(O)C(=O)N(Cc3ccccc3)c3ccccc32)c(C)c1 (configuration not stated) | -73% | -2% | ? | / | 2.2µM*
COc1cccc(CNC[C@H]2O[C@H](Cc3cc(-c4ccccc4)on3)CC[C@@H]2O)c1 | 10%[176 µM] | / | / | / | /
O=S(=O)(CCN1CCN(C(c2ccccc2)c2ccccc2)CC1)C(F)(F)F | -8% | -7% | ? | 6% | 3.5µM*
Cc1oc(-c2cccs2)nc1C(=O)NCCCCN1CCOCC1 | -13% | / | / | / | /
CC(=O)NC(c1ccco1)c1cc(Cl)c2ccc(N3CCCCC3)nc2c1O (configuration not stated) | / | / | / | / | 4µM*
N/C(=N\OC(=O)COc1ccc2ccccc2c1)c1ccccn1 | 1% | 2% | -9% | 89µM* | 2%[0.501 µM]
O=C(O)c1cccc(S(=O)(=O)Nc2cc(F)ccc2OCC(F)(F)F)c1 | -5% | / | / | / | /
Cc1ccc(-c2nc3cc(NC(=O)c4cc(Br)ccc4Cl)ccc3o2)cc1 | 40µM* | / | -8% | / | ?
COc1ccccc1NC(=O)c1c(C)cc(C)nc1SCC(=O)NCc1ccccc1 | 5% | / | / | / | /
COc1ccc2nc(NC(=O)CSc3nc4ccccc4o3)sc2c1 | 488% | -2% | 16% | -2% | 23%[12.7 µM]
